Results: PubChem BioAssay (NCATS)
Inconclusive results are not listed. Active and inactive are the calls of the source. Calls come from the whole dose curve; as a rule, active = well fitted inhibition curve with a large enough effect; inconclusive = small, poorly fitted or top-dose-only effect; inactive = flat fitted curve, though single readings scatter.

Experiments:
Assay in all cases: qHTS profiling for inhibitors of Plasmodium falciparum proliferation (AID 504749); note: nearly all actives have a fitted effect of over 60% in size
Conditions in all cases: P. falciparum in erythrocytes, SYBR Green DNA, 72 h; series mostly up to 28.7 µM
[1] = test system: CP203
Procedure, shortened: (§1)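 Each compound contacts P. falciparum-infected red blood cells for 72 h at 37 C; lysis buffer (Tris, EDTA, saponin, Triton X, SYBR Green I) is added and fluorescence measured next morning; values normalized to controls.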

[2] = test system: CP211
Procedure, shortened: as §1

[3] = test system: CP215
Procedure, shortened: as §1

[4] = test system: CP217
Procedure, shortened: as §1

[5] = test system: CP237
Procedure, shortened: as §1

[6] = test system: CP238
Procedure, shortened: as §1

[7] = test system: CP247
Procedure, shortened: as §1

[8] = test system: CP250
Procedure, shortened: as §1

[9] = test system: CP252
Procedure, shortened: as §1

[10] = test system: CP256
Procedure, shortened: as §1

Measured: Potency

CCOc1ccc(C(=O)OCCN(CC)CC)cc1
inactive: all assays above

C[N+](C)(C)CC[N+]1(C)Cc2c(Cl)c(Cl)c(Cl)c(Cl)c2C1
inactive: all assays above

CNc1c2c(nn1C)CCCC2
inactive: all assays above

CC[N+](CC)(CC(=O)Nc1c(C)cccc1C)Cc1ccccc1
inactive: all assays above

Cc1ccc(S(=O)(=O)NC(=O)NC2CCCCC2)cc1
inactive: all assays above

O=C(CN1CCNCC1)NC1CCCCC1
inactive: all assays above

CCCOC(=O)c1ccc(N)cc1
inactive: all assays above

O=C1c2ccccc2S(=O)(=O)N1CCCCN1CCN(c2ncccn2)CC1
inactive: all assays above

CC(=O)Nc1ccc(C(=O)O)cc1
inactive: all assays above

O=C(O)CCCCC1CCSS1 (stereo not given)
inactive: all assays above

CC(C)CCCC(C)CCCC(C)CCCCC(C)CCCC(C)CCCC(C)C (stereo not given)
inactive: all assays above

Nc1ccncc1N
inactive: all assays above

Nc1ccc(S(=O)(=O)c2ccc(N)cc2)cc1
inactive: all assays above

Cc1ccccc1N=Nc1ccc(N=Nc2c(O)ccc3ccccc23)c(C)c1
inactive: all assays above

FC(F)(F)C(Cl)Br (stereo not given)
inactive: all assays above

CC(=O)N(CC(O)CO)c1c(I)c(C(=O)NCC(O)CO)c(I)c(C(=O)NCC(O)CO)c1I (stereo not given)
inactive: all assays above

CN1C(C)(C)CCCC1(C)C
inactive: all assays above

CCCC(O)C(CC)CO (stereo not given)
inactive: all assays above

CC(O)CCCCn1c(=O)c2c(ncn2C)n(C)c1=O (stereo not given)
inactive: all assays above

O=C(O)CCCc1ccccc1
inactive: all assays above

OCC(O)CS (stereo not given)
inactive: all assays above

NS(=O)(=O)c1cc2c(cc1C(F)(F)F)NCNS2(=O)=O
inactive: all assays above

O=C(Cn1ccnc1[N+](=O)[O-])NCc1ccccc1
inactive: all assays above

NS(=O)(=O)c1ccc(NC(=O)CCC(=O)O)cc1
inactive: all assays above

COc1ccc(C(=O)NCc2ccc(OCCN(C)C)cc2)cc1OC
inactive: all assays above

CC1CCc2cc(F)cc3c(=O)c(C(=O)O)cn1c23 (stereo not given)
inactive: all assays above

Cc1c(Cn2ccnc2)c2ccccc2n1CCC(=O)O
inactive: all assays above

CC(=O)Oc1cccc(C)c1
inactive: all assays above

COc1cc(O)cc(O)c1
inactive: all assays above

CCOC(=O)c1cccnc1
inactive: all assays above

Cc1cccc(C(=O)O)c1O
inactive: all assays above

CC(C)C[C@@H](N)C(=O)O
inactive: all assays above

NNC(=O)CP(=O)(c1ccccc1)c1ccccc1
inactive: all assays above

CC(=O)NCc1c(I)c(NC(C)=O)c(I)c(C(=O)O)c1I
inactive: all assays above

O=C(O)c1cc(=O)c2ccccc2o1
inactive: all assays above

O=C(O)Cc1ccc(CCNS(=O)(=O)c2ccc(Cl)cc2)cc1
inactive: all assays above

Cc1c(C)c2c(c(C)c1OC(=O)c1cccnc1)CC[C@@](C)(CCC[C@H](C)CCC[C@H](C)CCCC(C)C)O2
inactive: all assays above
